Bioassay records deposited in PubChem by National Center for Advancing Translational Sciences (NCATS).
Hits are enriched below; roughly 7.1% of the tested compounds scored in any of these assays.
S2 tox – Viability Counterscreen for Primary qHTS for Inhibitors of ATXN expression. S2 cells (HEK-293 line with an ATXN2-luciferase reporter) viability, CellTiter-Fluor protease fluorescence, 24 h. Potency, µM (doses to about 56.7 µM), hits mostly cytotoxic. 400,000 tested, 0.49% active. AID 651635, 2014; also: potency is read from the fitted curve at half-maximal effect; nearly all actives have a fitted effect of over 40% in size
IL-1B inflam inh – qHTS for Inhibitors of Inflammasome Signaling: IL-1-beta AlphaLISA Primary Screen | THP-1 LPS/ATP IL-1B secretion, AlphaLISA, 16 h; hits give low values | 360,000 tested, 4.7% active | activity change, % at 57.5 µM; in the data active = activity change below about -50%; inconclusive = mostly about -30% to -49%; also: % is scaled to controls: 0 for no effect and ±100 for the full control effect
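THP-1 cells pretreated 1 hr with compounds (up to 57.5 uM final), then stimulated with LPS (250 ng/mL final) plus ATP (1.25 mM final); secreted IL-1B measured by AlphaLISA after 16 hr, decreased signal indicating inhibition.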
PINK1 modulator – A Quantitative High throughput Screen to Identify Chemical Modulators of PINK1 Expression; PINK1 immunofluorescence, high-content cytometry, 24 h; 410,000 tested, 0.2% active; AID 624263, 2012; Potency, µM (top dose mostly 76.6 µM), without a hit: at the top dose activation (PINK1 increase), actives largely listed as activators; active = well fitted activation curve with a large enough effect; inconclusive = small, poorly fitted or top-dose-only effect; cell line not stated here; also: potency is read from the fitted curve at half-maximal effect; % of control where 0% means no effect; nearly all actives have a fitted effect of over 65% in size
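PINK1 protein level read as immunofluorescence by microplate cytometer in a fixed, stained stable cell line after 24 h exposure to five compound concentrations, with CCCP as control.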
MCF10A rereplic – A quantitative high throughput screen for small molecules that induce DNA re-replication in MCF 10a normal breast cells | 350,000 tested, 2.9% active | MCF 10A DNA re-replication, Hoechst nuclear intensity, 48 h | AID 624296, 2012 | Potency, µM (doses to about 46.1 µM), inactives show at the top dose activity, positive = re-replication, usual class: activators; also: potency is read from the fitted curve at half-maximal effect; % of control where 0% means no effect; nearly all actives have a fitted effect of over 50% in size
ATXN2 expr inh – Primary qHTS for Inhibitors of ATXN expression; Potency, µM (top dose mostly 57 µM), without a hit: at the highest dose activity change, negative = inhibition, most hits filed as inhibitors; AID 1745845, 2022; 360,000 tested, 0.72% active; HEK-293 ATXN2-luciferase reporter, luminescence, 24 h; also: potency is read from the fitted curve at half-maximal effect; % is scaled to controls: 0 for no effect and ±100 for the full control effect; nearly all actives have a fitted effect of over 55% in size
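ATXN2-luciferase reporter cells (luciferase flanked by upstream and downstream ATXN2 gene portions) were treated 24 h at 37 °C with compounds at up to 57 uM. SteadyGlo luminescence gave expression; GF-AFC fluorescence gave viability.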
SW480 rereplic – A quantitative high throughput screen for small molecules that induce DNA re-replication in SW480 colon adenocarcinoma cells; 340,000 tested, 1.8% active; Potency, µM (titrated, usually from 46.1 µM), for inactives: top-dose re-replication activation, actives largely listed as activators; SW480 DNA re-replication, Hoechst DNA content imaging, 48 h; also: potency is read from the fitted curve at half-maximal effect; % of control where 0% means no effect; nearly all actives have a fitted effect of over 55% in size
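Readout is total intensity of Hoechst-stained nuclei, excited at 405 nm and collected at 500-530 nm. Compound treatment lasted 48 hr at 37 C in 5% CO2 before staining.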
The depositor's hits bear a star; i = inactive; ? = inconclusive; nt = no result shown; [ ] = dose if it differs, or a comment. Unless noted, calls follow the shape of the dose curve; as a rule, active = well fitted curve in the direction sought with a large enough effect; inconclusive = small, poorly fitted or top-dose-only effect, or another doubt; inactive = no such curve, though single readings can be large; an effect the other way counts as inactive or inconclusive.

SMILES	S2 tox	IL-1B inflam inh	PINK1 modulator	MCF10A rereplic	ATXN2 expr inh	SW480 rereplic
CC(=Cc1ccccc1)C=C1SC(=S)N(CCCC(=O)Nc2ccc(C(=O)O)c(O)c2)C1=O	i	0	1%	nt	47%	nt
Cc1cccc(C)c1NC(=O)C1C(c2ccc3c(c2)OCO3)=Nc2ccccc2N1C(=O)c1ccccn1 (configuration not stated)	nt	40	nt	nt	nt	nt
Cc1ccc(S(=O)(=O)NCCC(=O)Nc2ccncc2)cc1C	i	-1	0%	12%	-15%	0.65µM*
CCN(CC)CC(C)CNC(=O)c1cc(-c2ccc(Br)s2)nc2ccccc12 (configuration not stated)	nt	nt	0%	nt	28µM*	nt
CCCn1c(/C=N/Nc2nc3ccccc3[nH]2)nc2ccccc21	nt	-52*	12%	?	?	nt
Nc1[nH]n2c(=O)cc(-c3ccccc3)nc2c1N=Nc1ccccc1	32µM*	0	4%	?	?	6%
CC(C)CCNC(=O)C(CC(C)C)N(Cc1ccc2c(c1)OCO2)C(=O)c1snc(C(N)=O)c1N (configuration not stated)	i	-57*	1%	?	-21%	5%
Cc1ccc2nc(-c3ccc4c(c3)OCCO4)cn2c1	i	54	4%	5.8µM*	?	2.6µM*
CC(=O)c1cccc(NC(=S)NNC(=O)c2ccco2)c1	i	8	3%	13%	nt	-2%
O=C(Nc1ccc2c(c1)N(C1CCCC1)C(=O)c1ccccc1S2)c1cccc(F)c1	i	nt	2%	nt	0%	nt
CN1CCN(Cc2nc3ccccc3c(=O)n2Cc2nc(-c3ccc4ccccc4c3)cs2)CC1	nt	-95*	-2%	?	?	12µM*
COc1ccccc1CNc1nc(-c2ccco2)nn1C(=O)c1ccccc1[N+](=O)[O-]	i	nt	0%	nt	6%	nt
COCc1ccc(CN2CCCC(CO)(Cc3ccccc3C)C2)o1 (configuration not stated)	i	13	-1%	-21%	-27%	1%
Cc1ccc2c(CC(=O)Nc3ccc(S(=O)(=O)N4CCCCC4)cc3)coc2c1	i	nt	0%	nt	-11%	nt
CCCC[C@H](CN[C@@H](CNC)[C@H](C)CC)NCCC12CCC(CC1)C2	28µM*	-68*	-1%	?	28µM*	10%
C[C@@H]1CC=C[C@H]2[C@H]1C(=O)N(Cc1ccccc1)[C@H]2c1ccc2ccccc2c1	i	15	2%	?	-12%	-14%[9.22 µM]
O=c1nc2n(c3ccc([N+](=O)[O-])cc13)CCCCC2	i	4	-1%	-46%	-9%	2%
CCc1nc(SCC(=O)Nc2nc3c(s2)CCCC3)c2ccccc2n1	i	-86*	-5%	-182%[0.0737 µM]	-7%	?
Cc1csc(NC(=O)CSc2nc3[nH]c(=O)cc(O)c3s2)n1	?	-105*	0%	9.2µM*	-30%	?
CCOc1cc(CNCCO)cc(Br)c1OCc1ccccc1Cl	i	?	1%	?	-35%	-6%[9.22 µM]
Cc1ccc(NC(=O)c2ccc(Cl)c(N3C(=O)C=CC3=O)c2)cc1	?	-56*	-2%	15µM*	?	13µM*
O=C([C@@H]1C[C@@H](Sc2nc3ccccc3[nH]2)CN1CC1CCCCC1)N1CCOCC1	i	nt	0%	nt	nt	nt
COc1ccc(C(NC(=O)C2CCN(CCOc3ccc(Cl)cc3Cl)CC2)c2cccs2)cc1 (configuration not stated)	?	-21	-1%	nt	-24%	nt
CC(C)OC(=O)c1c(N)n(CCCN2CCOCC2)c2nc3ccccc3nc12	?	-11	-1%	0%	-5%	?
CCCc1cc(=O)[nH]c(SCC(=O)c2cc(C)n(CC(F)(F)F)c2C)n1	i	59	1%	21%	-10%	-5%
SMILES	S2 tox	IL-1B inflam inh	PINK1 modulator	MCF10A rereplic	ATXN2 expr inh	SW480 rereplic
Cc1ccc(/C=C/c2onc(C)c2S(=O)(=O)N2CCC(C(=O)Nc3cccc(C#N)c3)CC2)cc1	i	nt	4%	nt	9%	nt
COc1ccc(OCc2cc(C(=O)NC(C)Cc3cccnc3)no2)c(Cl)c1 (configuration not stated)	i	-15	1%	9%	-25%	8.2µM*
N#CC1(C#N)C(C(N)=O)C1c1ccccc1 (configuration not stated)	i	-10	-2%	6%	-1%	?
CCOC(=O)c1[nH]c(C)c(CCC(=O)NCc2ccccc2Cl)c1C	i	nt	1%	nt	1%	nt
CN(C)c1ccc(CNC(=O)c2cnc3sc(N4CCOCC4)nn3c2=O)cc1	nt	nt	0%	nt	nt	nt
CC(CNC(=O)c1ccc2nc(Cc3ccccc3)oc2c1)c1ccccc1 (configuration not stated)	?	nt	2%	nt	-38%	nt
O=C(c1ccccc1-c1ccccc1)N1CCN(c2ccccn2)CC1	i	0	2%	7.3µM*	-13%	7.3µM*
COc1ccc(C(=O)Nc2ccc3c(c2)OCCO3)cc1	i	-15	2%[38.3 µM]	?	0%	7.3µM*
COc1ccc(C(=O)Nc2sc3c(c2C(=O)NCc2ccco2)CCCC3)cc1OC	i	?	11%	20%	1%	-6%[9.22 µM]
Cc1ccc(CNC(=O)CCc2nc3cccnc3n2Cc2ccccc2)cc1	i	nt	2%	nt	-1%	nt
S=C(NCc1ccccc1)NCc1ccccc1	i	14	-6%[38.3 µM]	?	1%	21µM*
CCCC(=O)Nc1nnc([C@H]2C[C@H](O)[C@@H](CO)O2)s1	i	-4	0%	nt	1%	nt
Cc1cccc(CN(C)C[C@H]2OCc3cnnn3CCCC(=O)N([C@@H](C)CO)C[C@@H]2C)c1	i	7	3%	nt	10%	nt
CCCCC[n+]1cccc2c3ccccc3ccc21	i	-77*	1%	8%	?	-5%
CCc1nc2c(OCc3ccc(C(F)(F)F)cc3)cccn2c1N(C=O)Cc1ccc(OC)cc1	?	-72*	24%	nt	?	nt
C[C@@H](C(=O)Nc1ccc2ccccc2c1)[C@H]1C[C@]1(C)[C@H](NS(=O)(=O)c1ccccc1)c1ccccc1	i	?	2%	3%	20%	1%
N#Cc1c(NC(=O)c2cccnc2)sc2c1CCC2	?	10	6%	5.8µM*	8%	16µM*
